About 1,500 (68%) of roughly 2,200 compounds were called active. So high a share suggests a set chosen from earlier hits. Only a sample is shown. Values without a mark were called inactive. Cut-off read from the data, not from the text of the source: active = inhibition above about 23%; inactive = the rest.

The target of the experiment is Perilipin-5 (Homo sapiens) + 1-acylglycerol-3-phosphate O-acyltransferase ABHD5 (Homo sapiens) (UniProt Q00G26+Q8WTS1). Nature of the experiment: ABHD5-PLIN5 interaction inhibitors, confirmation, biochemical, luminescence (AID 651612).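 Note: 0% = DMSO vehicle wells.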 The note with it: at 4 µM, active compounds read high.
Chain of Perilipin-5 (Homo sapiens) + 1-acylglycerol-3-phosphate O-acyltransferase ABHD5 (Homo sapiens) (Q00G26 whole entry, looked up): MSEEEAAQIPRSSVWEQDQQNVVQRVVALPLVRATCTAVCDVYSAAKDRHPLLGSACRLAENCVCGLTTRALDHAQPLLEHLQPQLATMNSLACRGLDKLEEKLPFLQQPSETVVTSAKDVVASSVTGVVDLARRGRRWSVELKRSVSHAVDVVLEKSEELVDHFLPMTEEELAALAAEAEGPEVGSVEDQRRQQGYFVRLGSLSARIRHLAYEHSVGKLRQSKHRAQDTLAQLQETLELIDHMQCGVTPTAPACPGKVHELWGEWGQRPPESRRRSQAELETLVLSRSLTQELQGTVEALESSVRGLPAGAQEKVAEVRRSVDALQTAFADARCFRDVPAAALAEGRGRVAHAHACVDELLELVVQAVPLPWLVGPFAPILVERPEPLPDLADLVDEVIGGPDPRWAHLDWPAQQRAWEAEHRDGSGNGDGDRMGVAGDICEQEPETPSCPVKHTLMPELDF
Chain of Perilipin-5 (Homo sapiens) + 1-acylglycerol-3-phosphate O-acyltransferase ABHD5 (Homo sapiens) (Q8WTS1 whole entry, looked up): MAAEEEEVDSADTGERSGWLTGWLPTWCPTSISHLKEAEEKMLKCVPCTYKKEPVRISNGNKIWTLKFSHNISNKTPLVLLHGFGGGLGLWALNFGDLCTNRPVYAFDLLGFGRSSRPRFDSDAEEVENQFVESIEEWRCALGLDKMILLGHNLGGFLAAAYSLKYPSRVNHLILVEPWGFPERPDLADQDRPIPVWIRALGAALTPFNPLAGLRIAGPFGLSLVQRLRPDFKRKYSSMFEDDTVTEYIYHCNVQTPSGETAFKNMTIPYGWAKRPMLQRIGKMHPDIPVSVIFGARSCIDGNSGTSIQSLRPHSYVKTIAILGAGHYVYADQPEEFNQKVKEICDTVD
For `CCS(=O)(=O)Nc1ccc(C2=NN(S(=O)(=O)c3ccc(F)cc3)C(c3ccco3)C2)cc1` (centres undefined), the inhibition was 10.4%.

For `COc1ccc2c(c1OC)C(=O)OC2Nc1nc(-c2ccccc2)cs1` (centres undefined), the inhibition is 61.3% (active).

Turning to `Cc1cccc(NC(=O)c2nc(S(=O)(=O)Cc3ccccc3)ncc2Cl)c1`, the inhibition was 90.7% (active).

For `O=c1[nH]c(/C=C\c2cccc(C(F)(F)F)c2)nc(O)c1[N+](=O)[O-]`, the inhibition is 83.9% (active).

In the case of `Cc1ccn(C(CC(=O)c2ccc(Br)cc2)C(=O)O)n1` (centres undefined), the inhibition is 6%.

As for `COc1ccc2c(c1)c(=Cc1ccc(N(C)C)cc1)c1cc(-c3ccccc3)[n+](C)n12`, the inhibition was 28.5% (active).

Take `Cc1cccc(CS(=O)(=O)c2ncc(Cl)c(C(=O)Nc3ccc(F)cc3)n2)c1`: the inhibition is 82.7% (active).

Take `O=C(O)c1ccc2c(c1)C(=O)N(c1ccc(/C=C/C(=O)c3ccccc3)cc1)C2=O`: the inhibition is 94.7% (active).

For the molecule `COc1cccc2sc(N(CCCN(C)C)C(=O)C(c3ccccc3)c3ccccc3)nc12`, the inhibition was 18.3%.

For the molecule `CN1CCC[C@@H]1CCO[C@](C)(c1ccccc1)c1ccc(Cl)cc1`, the inhibition was 27.9% (active).

Consider `c1ccc(CCC2=NCCn3cccc32)cc1`, for which the inhibition is 28.8% (active).

As to `CCCOc1ccc(C(=O)C(CCC(CNCC)C(=O)c2ccc(OCCC)cc2)CNCC)cc1` (centres undefined), the inhibition is 19.7%.

Turning to `Cc1csc(NC(=O)NC2(C(F)(F)F)Oc3ccccc3O2)n1`, the inhibition is 92.4% (active).

As for `COc1ccc(C(C[N+](=O)[O-])n2nc(C)cc2C)cc1` (centres undefined), the inhibition is 62.2% (active).

Consider `Cc1ccc(Cc2c(-c3ccco3)nc3ccc(Cl)cn23)cc1`, for which the inhibition was 32.4% (active).

For the molecule `O=C(CCl)Nc1ccc(Sc2ccc(NC(=O)CCl)cc2)cc1`, the inhibition is 40.2% (active).

Regarding `C[C@@H](CN1CCC[C@H]1CN1C(N)=NC[C@@H]1Cc1ccccc1)N1C[C@@H](Cc2ccccc2)N(CCCC2CCCC2)C1=N`, the inhibition is 11.3%.

In the case of `O=C(Nc1nc(-c2ccco2)c(-c2ccco2)s1)c1ccco1`, the inhibition was 60.6% (active).

With `O=C(/C=C(O)/C=C/c1ccc(O)cc1)/C=C/c1ccc(O)cc1`, the inhibition is 63.4% (active).

For `CCn1c(SC)nc(O)c(C(c2ccc(OC)c(O)c2)c2c(O)nc(SC)n(CC)c2=O)c1=O`, the inhibition is 62% (active).

With `COc1ccc(/C=C/C(=O)c2ccc(NS(=O)(=O)c3ccc(C)cc3)cc2)cc1O`, the inhibition was 55.4% (active).

As for `COC(=O)c1cnn2c(C(F)(F)F)cc(-c3ccco3)nc12`, the inhibition is 14%.

`Cc1nc(-c2ccccc2)sc1C(=O)/C=C/c1ccccc1`: the inhibition is 81.5% (active).

As to `CCCCOC(=O)CNc1nnc(SCC(=O)OCC)[nH]c1=O`, the inhibition is 69.3% (active).

Turning to `Cc1ccc(CS(=O)(=O)c2ncc(Cl)c(C(=O)Nc3nnc(C)s3)n2)cc1`, the inhibition is 79.9% (active).

`O=[N+]([O-])c1c(NCCO)cc(Sc2nc3ccccc3s2)c2nonc12`: the inhibition is 51.7% (active).

On to `CC1=CC(C)(C)Nc2ccc(OC(=O)C(Cc3ccccc3)N3C(=O)C4CCCCC4C3=O)cc21` (centres undefined), for which the inhibition is -3.56%.

Take `CN(C)CCCNC(=O)/C=C/c1ccc(OCc2c(F)cccc2Cl)cc1`: the inhibition is 10.8%.

Regarding `Cc1cccc(C)c1NC(=O)C(c1ccc(C(F)(F)F)cc1)n1c(=O)c(-c2ccco2)nc2ccccc21` (centres undefined), the inhibition is 80.6% (active).

With `CCN(CCCNC(=O)c1ccc2c(c1)NC(=O)CN2C)c1cccc(C)c1`, the inhibition is 50.9% (active).

Turning to `C[C@@H]1C[C@@H]2O[C@H]2/C=C\C=C\C(=O)Cc2c(Cl)c(O)cc(O)c2C(=O)O1`, the inhibition is 53.1% (active).

`CCOC(=O)C(=Cc1ccccc1OC)C(=O)OCC`: the inhibition was 60.3% (active).

As for `COc1ccc(CNC(=O)/C(C#N)=C/c2cccc(OC)c2OC)cc1`, the inhibition was 56.6% (active).

Consider `Cc1cccc(C)c1NC(=O)C(Cl)C(=O)c1ccccc1` (centres undefined), for which the inhibition is 68.9% (active).

Consider `Cc1cc(-c2n[nH]c(=S)n2/N=C/C(Br)=C/c2ccccc2)n[nH]1`, for which the inhibition was 63% (active).

For the molecule `CC(=O)Nc1ccc(C=CC(=O)c2ccc([N+](=O)[O-])cc2)cc1`, the inhibition was 84.1% (active).

With `COc1ccc(CCNC(=O)c2nnc(CS(=O)(=O)c3ccccc3)o2)cc1OC`, the inhibition is 6.71%.

As for `CSc1nnc(NC(=O)c2nc(S(=O)(=O)Cc3ccc(C)cc3)ncc2Cl)s1`, the inhibition was 79.6% (active).

For the molecule `O=[N+]([O-])/C=C/c1ccc2c(ccn2Cc2ccccc2)c1`, the inhibition was 103% (active).

Consider `O=C(Cn1nc(CNc2ccc(Cl)cc2)[n+]2c1CCCCC2)c1ccc(Cl)cc1`, for which the inhibition is 19.8%.

With `O=C(/C=C/c1ccc(Cl)cc1Cl)c1cccnc1`, the inhibition is 98.6% (active).

Turning to `Cc1ccc(NC(=O)Cn2sc3ccccc3c2=O)cc1`, the inhibition is 74% (active).

For `CCOC(=O)C(=Cc1ccccc1)C(=O)c1ccccc1`, the inhibition was 98.5% (active).

In the case of `O=C(NNc1c2ccccc2nc2ccccc12)c1cc2ccccc2cc1O`, the inhibition was 35.2% (active).

Turning to `Cc1c(CCOC(=O)CC23CC4CC(CC(C)(C4)C2)C3)sc[n+]1Cc1ccc([N+](=O)[O-])cc1`, the inhibition is 16.8%.

For `COC(=O)/C=C\C(=O)Nc1cccc([N+](=O)[O-])c1`, the inhibition was 83.5% (active).

Take `CCN(CC)CCN(C(=O)c1ccc2c(c1)CCCC2)c1nc2c(OC)cccc2s1`: the inhibition is 7.79%.

As to `CCc1ccc(NC(=O)CSc2nnc(-c3cnccn3)n2Cc2ccco2)cc1`, the inhibition is 19.6%.

In the case of `O=C(c1cccnc1)N(c1cc2sc(=O)oc2c2ccccc12)S(=O)(=O)c1ccccc1`, the inhibition was -3.41%.

For the origin of these results see PubChem BioAssay AID651612 (The Scripps Research Institute Molecular Screening Center, 2012).
